# Compound activity deposited in PubChem BioAssay by several laboratories.
# Sampled rows, rich in hits. Any-hit rate of the full collection: about 1.8%.
# CD11b adhes inh: CD11b/CD18-fibrinogen binding inhibition; P05107+P11215; K562 CD11b/CD18 adhesion to fibrinogen, ATPlite luminescence; Mn2+ added to activate the integrin; inhibition, % at 10 µM; actives 0.54% (n = 93,000);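 active means primary inhibition of 50% or more at 10 µM, then 40% or more on retest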
# CD11b adhes enh: enhancers of human CD11b/CD18 binding to fibrinogen; K562 CD11b/CD18 adhesion to fibrinogen, ATPlite luminescence; activation, % at 10 µM; actives 0.07% (n = 93,000);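 active means 10 µM primary screen giving 50% or more activity, confirmed by 40% or more on retest at that dose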
# Pyk2 oligo antag: blocks oligomerization of human Pyk2 in cells. Q14289. Q293 cells, Pyk2 FERM NanoBiT luminescence; active compounds read low. z-score (the deposit names both 25 µM and 10 µM). actives 0.83% (n = 99,000);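 active means Z-score of -3 or lower, scaled per plate to the spread of control and sample wells; inactive means z-score above -3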;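 further: negative z-score means lost luminescence so less FERM oligomerization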
# FAK blocker: inhibitors of human focal adhesion kinase; Q05397; biochemical FAK kinase activity assay; inhibition, %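 (tested at 7 µM)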; actives 0.84% (n = 97,000); AID 727; in the data active means inhibition above about 19%;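 further: 0% = DMSO and 100% = reference compound high control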
# * = called active by the depositor; . = not tested or not shown.
SMILES,CD11b adhes inh,CD11b adhes enh,Pyk2 oligo antag,FAK blocker
COc1ccccc1NC(=O)Cc1nn(C)c(=O)c2ccccc12,64*,-3,1.1,-2
O=C(CSc1nnc(C23CC4CC(CC(C4)C2)C3)o1)Nc1ccc(N2CCOCC2)c(Cl)c1,2,-8,-3.3*,-1
Oc1ccc(Nc2nc3ccccc3nc2Nc2ccc(O)cc2)cc1,-5,2,-4.4*,1
COc1cccc2cc(C(=O)N3CCc4ccccc43)c(=O)oc12,3,-6,-3*,1
C/C(=N/NC(=O)CNC(=O)COc1ccccc1)c1ccco1,-3,7,.,.
CC1=NN(/C(=N\c2nnc(C)s2)Nc2ccc(C)cc2)[C@H](c2ccc(C)cc2)S1,.,.,-2.2,21*
COc1cccc(-c2nnc3n2N=C(c2cc(OC)ccc2OC)CS3)c1,.,.,-1.8,1
Cc1nn(Cc2ccc(C(=O)NC(C)(C)C)o2)c(C)c1Br,74*,-7,0.81,-6
COC(C#CCCN(C)C)(c1ccccc1)c1ccccc1,-7,2,.,.
Cc1ccc(-c2cc(-c3ccccc3[N+](=O)[O-])[nH]n2)c(O)c1,.,.,-1.6,1
c1ccc2c(c1)ncn2CCCCOc1ccc2c(c1)CCC2,82*,-4,0.47,3
Cc1onc(-c2ccccc2Cl)c1C(=O)Nc1nnc(-c2ccc(F)cc2)s1,34,-3,.,-4
Cc1nc(N2CCN(C(=O)c3ccco3)CC2)c2c3c(sc2n1)CCC3,11,-2,4.3,.
COc1ccc(N2Cc3cccc(C(=O)N4CCOCC4)c3C2=O)cc1,-3,-2,0.01,0
CCCCn1c(-c2ccccc2)cnc1SCC(=O)NCCc1ccc(OC)c(OC)c1,-6,-4,-0.18,0
O=C(O)c1ccccc1Nc1ccccc1C(=O)O,.,.,0.36,0
N=C1c2ccccc2CN1NC(=O)c1cccc(S(=O)(=O)N2CCCC2)c1,-21,2,.,.
COc1c2occc2c(OC)c2c(=O)cc(C(F)(F)C(F)(F)F)oc12,-2,4,-3.2*,2
COc1cc(S(=O)(=O)N2CCN(c3ccc(F)cc3)CC2)ccc1Cl,-7,-1,-3.3*,2
Cc1ccc(S(=O)(=O)/C=C/c2ccccc2)cc1,-15,2,.,.
CS(=O)(=O)N1CC(C(=O)NC2CCCC2)Oc2ccc(Cl)cc21 (stereo not drawn),.,.,1,-2
CCc1cccc(CC)c1NC(=O)CN1CC(C)SC1=NC1CCCCC1 (stereo not drawn),.,.,-0.46,3
CCOc1ccc(-c2csc(Cn3c(CN4CCN(C)CC4)nc4ccccc4c3=O)n2)cc1,-2,6,.,.
N#Cc1c(Cl)c(Cl)c2nnc(-c3ccc(Br)cc3)n2c1Cl,-20,-2,.,-6
CCN1CCN(c2ccc(NC(=O)Cc3ccccc3)cc2)CC1,4,-1,1.4,7
SMILES,CD11b adhes inh,CD11b adhes enh,Pyk2 oligo antag,FAK blocker
CCc1c(C#N)c(SCCC(=O)Nc2cccc(OC)c2)nc2c1C(=O)CC(C)(C)C2,11,-5,-2.4,2
c1cncc(-c2nc(NCC3COc4ccccc4O3)c3ccccc3n2)c1 (stereo not drawn),-22,-3,-3.8*,3
Cc1ccc2c(Cl)cc(Cl)c(OCC(=O)Nc3ccc(C)c(S(=O)(=O)N(C)C)c3)c2n1,-17,46,.,.
COc1ccc(C2CC(c3ccc(OC)cc3)n3nc(NC(=O)c4ccco4)nc3N2)cc1 (stereo not drawn),-10,1,-3.8*,-1
C=CCNC(=O)c1onc(CSc2ccc(F)cc2)c1C(=O)O,.,.,.,1
O=C(CCC1CCCC1)c1c(O)c2ccccc2oc1=O,88*,-9,.,-2
COc1ccc(Br)cc1C(=O)Nc1ccccc1-c1ccccc1,-17,-1,-3.6*,4
Fc1ccc(Cn2cnc3ccccc32)cc1,10,-4,0.8,3
Cc1ccc(N=Nc2c(N)[nH]n3c(=O)cc(-c4ccccc4)nc23)cc1,.,.,-1.8,-9
COC(=O)C1=C(C)N(C)C(C)=C(C(=O)OC)C1c1ccc(F)c(Br)c1,.,.,-3.2*,-3
CCOc1ccc(Nc2ncnc3c2cnn3Cc2ccccc2)cc1,.,.,-3.1*,7
O=C(NC1CCCCC1)C(c1ccc2ncccc2c1)N(Cc1ccc(F)cc1)C(=O)c1cccs1 (stereo not drawn),-14,3,-3.9*,1
CCCOc1ccc(N2C(=O)CC(NCc3cccs3)C2=O)cc1 (stereo not drawn),.,.,0.03,-3
